# PubChem BioAssay AID720690 (Broad Institute, 2013)
# Entries with a potency or affinity are not part of this list. Values without a mark were called inactive.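 Rule for the calls: active = every repeat run showing a signal drop whose fitted half-maximal concentration is at most twice the top tested concentration; inconclusive = repeat runs disagree, or flat partial drop, or poor fit; inactive = the rest.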
# Test: HEK293T cytotoxicity, dose response, cytotoxicity control for miR-122 modulator project, cell-based, activator set, cherry-pick (AID 720690);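 note: 0% = neutral control wells and -100% = MG132 cytotoxic control wells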
# Settings: HEK293T viability, CellTiter-Glo luminescence, 48 h; series mostly up to 26 µM; activity change, negative = cytotoxicity: at the top concentration
row,Structure (SMILES),"activity change, negative = cytotoxicity"
1,CNC(=O)C[C@H]1CC[C@H]2[C@H](COc3ccc(NC(=O)c4cccc(F)c4)cc3C(=O)N2C)O1,-2.89%
2,CC(C)NC(=O)N1C[C@@H]2[C@H](c3ccccc31)[C@H](CO)N2Cc1ccccc1,-2.49% [at 23.5 µM]
3,O=S(=O)(Nc1nccs1)c1ccc(NS(=O)(=O)c2cccs2)cc1,15.5%
4,CNC(=O)C[C@@H]1CC[C@@H]2[C@@H](COc3ccc(NC(=O)Nc4ccc(F)c(F)c4)cc3C(=O)N2C)O1,15.3%
5,CCCNC(=O)N1[C@H](CO)[C@H](c2ccc(-c3ccccc3)cc2)[C@@H]1CNC(C)=O,-2.1%
6,CN1C(=O)c2cc(NC(=O)c3cccc(F)c3)ccc2OC[C@@H]2O[C@@H](CC(=O)NC3CCC3)CC[C@@H]21,-15.9%
7,COc1cc(NC(=O)c2c(F)c(F)c(F)c(F)c2F)c(OC)cc1Cl,4.98%
8,Cc1ccc(-c2ccc3c(c2)O[C@H](CN(C)C(=O)CC2CC2)[C@H](C)CN([C@@H](C)CO)S3(=O)=O)cc1,-17.2%
9,CCS(=O)(=O)Nc1ccc2c(c1)C(=O)N(C)C[C@@H](OC)[C@H](C)CN(CC1CCCC1)[C@H](C)CO2,-3.76%
10,CC(=O)Nc1ccc2c(c1)C(=O)N(C)[C@@H]1CC[C@H](CC(=O)NCCCN3CCOCC3)O[C@@H]1CO2,3.3% [at 23.5 µM]
11,CO[C@H]1CN(C)C(=O)c2ccc(NC(C)=O)cc2OC[C@@H](C)N(C(=O)CC2CC2)C[C@H]1C,-2.04%
12,CN(C[C@H]1[C@H](c2ccccc2)[C@@H](CO)N1CC1CC1)C(=O)c1cccc(F)c1,-1.25% [at 23.5 µM]
13,C[C@@H]1CN([C@@H](C)CO)S(=O)(=O)c2ccc(-c3ccc(C(=O)N(C)C)cc3)cc2O[C@@H]1CN(C)C(=O)C1CCC1,-6.11%
